Screens from PubChem.
SARS PLP yeast: SARS-CoV PLP inhibition in yeast. 330,000 tested, 0.19% active. Potency, µM (doses to about 32.9 µM), actives largely listed as activators. S. cerevisiae expressing SARS-CoV PLpro, growth rescue; calls by dose curve; also: nearly all actives have a fitted effect of over 55% in size
Pf growth 96h: P. falciparum growth inhibition at 96 hours | 320,000 tested, 6.9% active | Potency, µM (highest dose often 28.7 µM), actives largely listed as inhibitors | P. falciparum luciferase reporter growth, 96 h
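Parasite growth measured via integrated firefly luciferase reporter in P. falciparum. Infected erythrocytes at 2% hematocrit, 0.05% parasitemia final were treated 96 hours at 37 C under 5% CO2, and luminescence was read.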
Sm TGR inh: blocks Schistosoma mansoni thioredoxin glutathione reductase | 360,000 tested, 3% active | AID 485364 | purified TGR, DTNB reduction, TNB absorbance 405 nm | Q962Y6 | Potency, µM (top dose mostly 114 µM), actives largely listed as inhibitors; also: nearly all actives have a fitted effect of over 60% in size
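Kinetic colorimetric format: TGR-catalysed, NADPH-driven DTNB reduction monitored via TNB absorbance. Enzyme dispensed at 20 nM; compound exposure 15 min at room temperature before reaction start.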
Pf growth 48h: inhibits P. falciparum growth in the first generation, 48 h | P. falciparum luciferase growth in erythrocytes, 48 h | Potency, µM (highest dose often 28.7 µM), most hits filed as inhibitors | 310,000 tested, 5.9% active | AID 504832
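Here the parasites carry a stable luciferase gene and grow inside erythrocytes in Albumax-based RPMI medium with compound for one erythrocytic cycle. Activity is scored as loss of luminescent signal.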
Hits are given with their value; n = inactive; u = inconclusive; x = no result shown. Only some compounds are listed: those with a hit (about 12% of all), similar ones and a draw of the others. Unless noted, calls follow the shape of the dose curve; as a rule, active = well fitted curve in the direction sought with a large enough effect; inconclusive = small, poorly fitted or top-dose-only effect, or another doubt; inactive = no such curve, though single readings can be large; an effect the other way counts as inactive or inconclusive.

SMILES	SARS PLP yeast	Pf growth 96h	Sm TGR inh	Pf growth 48h
Cc1ccc(NC(=O)CCC(=O)N/N=C/c2cccnc2)cc1	n	3.7µM	n	n
CCN(c1ccccc1)S(=O)(=O)c1ccc(C(=O)Nc2cccc(C)n2)cc1	n	u	n	9.3µM
Cn1c(SCC(=O)N/N=C/C=C/c2ccco2)nc2ccccc21	n	n	22µM	n
CCN(CCCNC(=O)c1cc2c(Cl)nc3ccccc3c2s1)Cc1ccccc1	x	x	89µM	x
O=C(Nc1ccc(Br)cc1)c1cccc2c1C(=O)N(C1CCCCC1)C2	n	n	n	u
Cc1oc2c(c1C(=O)NCc1ccccc1)CCCC2	n	n	u	n
CC(C)CN1CCC(=O)N([C@H](COc2ccccc2)Cc2ccccc2)CC1	n	12µM	n	u
Cc1ccc(S(=O)(=O)N(C)C)cc1NC(=O)C(C)OC(=O)C1CCCCC1 (centres undefined)	n	x	x	x
COc1cc(CN2CCN(C(c3ccccc3)c3ccccc3)CC2)cc(OC)c1OC	n	4.65µM	n	u
CCN(C(=O)CSc1nnc(Cn2nnc3ccccc32)o1)c1nc(C)cs1	n	9.3µM	n	n
CCOc1ccc(NC(=O)c2nc(S(=O)(=O)Cc3ccccc3F)ncc2Cl)cc1	x	x	7.1µM	x
COc1cccc(CN2C(=O)C3CCCN3c3ccc(S(=O)(=O)N4CCOCC4)cc32)c1 (centres undefined)	n	1.2µM	n	1µM
CC(=O)N1CCOCCOCCN(C(C)=O)CCOCCOCC1	n	n	x	n
COc1ccc(Cc2nc3c4c(ncn3n2)Oc2c(ccc3ccccc23)C4c2ccc(OC)c(OC)c2)cc1 (centres undefined)	n	1.9µM	n	2.6µM
COC(=O)c1[nH]c2ccc(Br)cc2c1NC(=O)C(C)N1CCN(C2CCCCC2)CC1 (centres undefined)	n	2.1µM	n	u
O=S(=O)(Nc1cc(S(=O)(=O)N2CCOCC2)ccc1NCC1CCCO1)c1ccccc1F (centres undefined)	n	n	u	n
CC(C)CN(C(=O)COc1ccc(Br)cc1C=O)C1CCS(=O)(=O)C1 (centres undefined)	n	n	n	u
O=[N+]([O-])c1c(Cl)cccc1-c1c[nH]cc1Cl	x	n	x	n
Cc1c(-c2ccccc2)nc(-c2ccccc2)[nH]c1=O	n	n	n	n
CCOC(=O)N1CCN(C(=O)c2ccccc2NC(=O)COc2ccccc2)CC1	n	n	n	n
O=C(COc1ccccc1F)Nc1nnc(-c2ccncc2)s1	n	n	n	x
Cc1cc(-c2nnc3n2N=C(c2ccccc2Br)CS3)n[nH]1	n	11.7µM	n	u
CCCc1c(C)nc2ccc(OC)cc2c1SCCC(=O)O	n	11.7µM	n	n
COc1ccc(NC(=O)CN(c2ccc(OC)c(Cl)c2)S(=O)(=O)c2ccccc2)c(OC)c1	n	11.7µM	n	u
Oc1ccc(C(O)CNCCCCCCNCC(O)c2ccc(O)c(O)c2)cc1O (centres undefined)	x	12µM	x	7.6µM
SMILES	SARS PLP yeast	Pf growth 96h	Sm TGR inh	Pf growth 48h
C[C@@H]1CC=C[C@H]2[C@H]1C(=O)N(Cc1ccccc1)[C@H]2c1ccc(-c2ccoc2)cc1F	n	u	u	u
O=C(CSc1nc2cccnc2n1Cc1ccccc1)NC1CCCCC1	n	u	n	10µM
NC(=O)c1ccc(-c2nnn(CC(=O)Nc3cccc(S(=O)(=O)N4CCCC4)c3)n2)cc1	n	n	n	n
COc1ccc(CC(=O)c2ccc(OC)c(OC)c2C)cc1OC	n	10µM	n	u
CCCCOC(=O)/C(C#N)=C/c1ccc(-c2ccc(Br)cc2)o1	x	x	n	x
COc1ccc(NC2CC(=O)N(c3ccc(C(=O)O)cc3)C2=O)cc1 (centres undefined)	n	n	n	n
CC(=O)N1CCc2cc(S(=O)(=O)NC(CC(C)C)C(=O)Nc3cc(C(=O)O)ccc3C)ccc21 (centres undefined)	u	0.29µM	n	n
CCc1ccc2n(-c3ccc(OC)cc3)c([S-])c(C(=O)Nc3cc(C)cc(C)c3)[n+]2c1	n	8.3µM	n	13µM
O=C(CN1CCCc2ccccc21)Nc1cc(S(=O)(=O)N2CCCC2)ccc1Cl	n	8.28µM	n	13.1µM
O=C(CS(=O)CC(=O)N(c1ccccc1)C(C(=O)NC1CCCCC1)c1ccco1)Nc1ccc(F)cc1 (centres undefined)	n	7.4µM	n	u
COC(=O)[C@]1(C)N[C@H](c2ccc(-c3cccc(Cl)c3)cc2)[C@@H]2C(=O)N(C)C(=O)[C@@H]21	n	x	x	x
Cc1ccc(CSC2=Nc3ccccc3C3=NC(CC(=O)NCc4ccco4)C(=O)N23)cc1 (centres undefined)	n	x	35µM	1.3µM
Fc1ccc(CN2CCN(c3ncnc4scc(-c5ccc(F)cc5)c34)CC2)cc1	n	u	n	x
O=[N+]([O-])/C(=C\Nc1ccc(F)cc1F)S(=O)(=O)c1ccccc1	n	n	10µM	n
CN(C)S(=O)(=O)c1ccc(Cl)c(C(=O)Nc2ccc(S(=O)(=O)N3CCOCC3)cc2)c1	n	u	n	n
COc1ccccc1NC(=O)c1ccc(CN(c2cc(Cl)ccc2C)S(=O)(=O)c2ccccc2)cc1	n	u	n	u
Cc1ccc(-c2nc(C(=O)NCC3CCCO3)cc3c2[nH]c2ccccc23)cc1 (centres undefined)	n	u	n	7.38µM
C[C@H](CO)N1C[C@H](C)[C@@H](CN(C)S(=O)(=O)c2ccc(F)cc2)Oc2ccc(NC(=O)C3CCCCC3)cc2C1=O	n	x	x	x
CCSc1ccc([C@@H]2[C@@H]3C(=O)N(CC)C(=O)[C@@H]3[C@]3(C(=O)OC)CCCCN23)cc1	n	n	n	n
CC(=O)OCCCNc1cc(Sc2ccc(Cl)cc2)c2nonc2c1[N+](=O)[O-]	n	n	3.16µM	n
CCC(c1c(C)[nH]oc1=O)c1c(C)[nH]oc1=O	n	n	25µM	n
Cc1cc(C)n(-c2nc(NCC(C)O)c3c4c(sc3n2)COC(C)(C)C4)n1 (centres undefined)	n	u	n	u
Cc1nc(SCC(=O)Nc2ccc(CN3CCCC3)cc2)c2c(C)c(C)sc2n1	n	13µM	n	9.3µM
Cc1ccc(CN(C(=O)c2cc(=O)c3cc(Cl)c(C)cc3o2)C2CCS(=O)(=O)C2)cc1 (centres undefined)	n	4.65µM	n	u
CC(Sc1ccc(S(=O)(=O)N2CCCCCC2)cn1)C(N)=O (centres undefined)	n	n	n	n
CCOC(=O)c1c(N)n(-c2cccc(OC)c2)c2nc3ccccc3nc12	x	x	n	x
O=C1CC(c2ccccc2)c2c(n3ncnc3[nH]c2=O)N1 (centres undefined)	x	x	n	x
CCOCCCNC(=O)c1c(N)n(-c2ccc3c(c2)OCO3)c2nc3ccccc3nc12	n	u	n	u
CCOC(=O)c1cnc(N2CCN(c3cccc(C)c3C)CC2)c2ccccc12	x	x	n	x
C(=C\c1ccccn1)/c1ccccn1	n	n	n	n
